Measured values from paper PMC5540273 (PLoS ONE, 2017).

Experiments:
Settings in all cases: concentration: 1 μM,replicates: in singlicate; n = 1
MLK1 = tested on: T1, MLK1
T1 construct: gene MAP3K9

MLK2 = tested on: MLK2
MLK3 = tested on: MLK3
MRCKA = tested on: MRCKA
MRCKB = tested on: T2, MRCKB
T2 construct: gene CDC42BPB

MST1R = tested on: MST1R
MST1 = tested on: T3, MST1
T3 construct: gene STK4

MST2 = tested on: T4, MST2
T4 construct: gene STK3

MST3 = tested on: T5, MST3
T5 construct: gene STK24

MST4 = tested on: MST4
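Further: KINOMEscan kinase panel screen.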

Compound	%Inh (MLK1) [%]	%Inh (MLK2) [%]	%Inh (MLK3) [%]	%Inh (MRCKA) [%]	%Inh (MRCKB) [%]	%Inh (MST1R) [%]	%Inh (MST1) [%]	%Inh (MST2) [%]	%Inh (MST3) [%]	%Inh (MST4) [%]
Cc1cccc(-c2nc(Nc3ccncc3)c3sccc3n2)n1 [GW869641]	3	34	19	67	98.5	0	37	17	5	40
COc1ccc(Nc2nccc(N3CCC(NC(=O)c4cccc(C#N)c4)C3)n2)cc1 (stereo not drawn) [GSK1379730]	1	0	22	0	0	29	19	0	0	0
CCn1c(-c2nonc2N)nc2cncc(Br)c21 [SB-738004]	0	0	12	11	0	19	0	6	19	0
Cn1cc(-c2cccc3c(N)c(C(N)=O)nnc23)cn1	8	2	2	20	3	24	23	2	51	40
COC(=O)c1cccc(NC(=O)NC2CCN(c3ccnc(Nc4cc(OC)c(OC)c(OC)c4)n3)C2)c1 (stereo not drawn) [GSK1379767]	33	0	34	14	0	39	6	2	0	0
COc1cc2nccc(Nc3ccc(Oc4ccccc4)cc3)c2cc1OC.Cl [GI261656]	0	0	15	0	0	30	0	0	0	0
CNC(=O)c1ccccc1Nc1nc(Nc2cccc(CS(C)(=O)=O)c2)ncc1C.O=CO [GSK1520489]	97.5	80	72	2	4	93.4	80	49	34	54
CC(C)c1nc(-c2cccc(NS(=O)(=O)c3ccccc3)c2)c(-c2ccnc(Nc3ccc4c(c3)CN(C)CC4)n2)s1 [GSK1649598]	18	0	22	7	0	41	67	26	82	82
CN1CCN(CCNc2nc3cc(Oc4ccc(NC(=O)Nc5cc(C(F)(F)F)ccc5F)cc4)ccc3[nH]2)CC1.Cl.Cl [GW768504]	0	40	0	0	4	0	16	0	0	0
COc1cc(Nc2nccc(N3CCC(NC(=O)c4cccc(C#N)c4)C3)n2)cc(OC)c1OC (stereo not drawn) [GSK1379751]	52	34	25	18	0	21	0	0	0	0
C[C@@H]1CNc2c(sc3ccc4nc(-c5ccc(O)cc5)ccc4c23)C(=O)N1	0	9	0	0	0	23	0	42	25	0
Cc1ccc(C(=O)Nc2ccc(Oc3ccc4nc(NC(=O)C5CC5)cn4c3)c(F)c2)c(=O)n1-c1ccccc1	80	92.4	13	0	0	100	47	100	5	0
Cc1nnc(-c2ccc3occ(-c4ccc(S(C)=O)cc4)c3n2)o1 (stereo not drawn)	0	0	0	0	43	2	0	0	0	0
CCNCC(Cc1ccccc1)NC(=O)c1cc(Br)c(-c2ccnc3[nH]ccc23)s1.Cl.Cl (stereo not drawn) [GSK1383280]	0	6	0	64	98.2	30	0	0	1	26
CS(=O)(=O)Nc1ccc(-c2ccnc3[nH]ccc23)cc1 [GSK993273]	4	33	10	12	9	34	11	5	20	11
C[C@@H](Oc1cc(-n2cnc3cc(-c4cnn(C)c4)ccc32)sc1C(N)=O)c1ccccc1Cl [GSK580432]	57	49	80	20	3	64	88	70	0	14
O=C(Nc1ccc(Oc2ccc3nc(NC(=O)C4CC4)cn3n2)c(F)c1)c1cccn(-c2ccccc2)c1=O	19	32	10	0	0	39	0	0	0	0

Compound	%Inh (MLK1) [%]	%Inh (MLK2) [%]	%Inh (MLK3) [%]	%Inh (MRCKA) [%]	%Inh (MRCKB) [%]	%Inh (MST1R) [%]	%Inh (MST1) [%]	%Inh (MST2) [%]	%Inh (MST3) [%]	%Inh (MST4) [%]
O=C(Nc1ccccc1)c1cccc(Oc2ccc3nccn3n2)c1	0	0	0	9	0	7	25	14	37	0
Cn1ccc2ncnc(Oc3ccc(NC(=O)Nc4ccnc(C(F)(F)F)c4)c(Cl)c3)c21	8	0	0	0	0	32	83	0	9	0
Cc1ccc2c(-c3ccnc(Nc4ccc(C(F)(F)F)cc4)n3)cnn2n1 [GW819776]	7	35	3	0	16	0	13	39	0	0
Cc1n[nH]c2cc(Nc3ccnc(Nc4cccc(CN5CCOCC5)c4)n3)ccc12 [GW682569]	89	38	58	1	0	34	0	26	14	0
CSc1nccc(-c2c(-c3ccc(F)cc3)ncn2CCCN2CCOCC2)n1.Cl [SB-217146]	0	28	0	0	0	0	0	0	6	0
CC(=O)Nc1nc2cnc(Nc3cc(NC(=O)c4cccc(CC(C)(C)C#N)c4)ccc3C)nc2s1	0	14	5	0	0	26	5	0	0	0
Cc1ccc(Nc2ccnc(Nc3ccc4c(c3)CS(=O)(=O)C4)n2)cc1O.Cl [GW579362]	94.2	100	89	9	0	81	19	60	29	25
O=C(NCC1CC1)c1ccc(-c2cc(C(=O)NC3CC3)ccc2F)cc1 [GW810445]	7	0	0	0	0	0	55	0	0	0
C[C@@H]1CCN(C(=O)N2CCCC2)C[C@@H]1N(C)c1ncnc2[nH]ccc12	97.4	33	67	0	0	8	100	23	25	0
O=c1[nH]cc(-c2ccc(O)cc2)c2sc(-c3ccncc3)cc12 [GSK1033723]	0	0	3	22	14	44	1	7	6	0
O=C(Nc1cccc(Oc2ccc3nccn3n2)c1)Nc1cccc(C(F)(F)F)c1	0	39	0	0	0	10	6	0	0	0
Cl.c1ccc(Oc2ccc(Nc3ccnc4cc(-c5ccc(CN6CCNCC6)o5)ccc34)cc2)nc1 [GW567142]	0	0	0	0	0	39	0	31	8	0
C[C@@H]1CNc2c(sc3ccc4nc(-c5ccncc5)ccc4c23)C(=O)N1	2	0	4	0	9	18	2	6	10	0
Cc1ccn2nc(-c3ccc(F)cc3)c(-c3ccncc3)c2c1.Cl [GW457859]	0	0	0	24	3	36	0	0	14	0
CC(C(=O)NC1CCN(c2ccnc(Nc3ccc(F)cc3)n2)C1)c1ccc(Cl)cc1 (stereo not drawn) [GSK1379713]	0	12	0	0	0	0	5	0	0	0
Cn1ccc2ncnc(Oc3ccc(NC(=O)Nc4cccc(C(F)(F)F)c4)c(Cl)c3)c21	53	12	2	3	21	33	16	24	18	0
